Results on 54 compounds are retold here after PubChem BioAssay AID686979 (National Center for Advancing Translational Sciences (NCATS), 2013).

Molecules are shown by their SMILES. Among all 420,000 compounds or so, about 50,000 (12%) were called active. Not shown: some 26% with an inconclusive outcome. For the sample, actives were picked, then their nearest neighbours and some compounds at random. A number with no mark means an inactive call. The call rests on the fitted dose curve; in most records, active means well fitted inhibition curve with a large enough effect; inconclusive means small, poorly fitted or top-dose-only effect; inactive means flat fitted curve, though single readings scatter.
On the % scale 0 is the no-effect control and ±100 the full control effect; potency means the concentration at half of the fitted maximal effect.

A short description of this test: qHTS for Inhibitors of human tyrosyl-DNA phosphodiesterase 1 (TDP1): qHTS in cells in presence of CPT. Further: nearly all actives have a fitted effect of over 55% in size. Particulars: chicken DT40 Tdp1-/-;hTDP1 cells + 20 nM CPT, ATP luminescence, 48 h; series mostly up to 46.2 µM; activity change, negative = growth inhibition: at the top concentration. In outline: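 Chicken DT40 Tdp1-/- cells stably complemented with human TDP1 were seeded at 400 cells/well in medium containing 20 nM camptothecin, exposed to pin-transferred compounds, and grown at 37 °C for at least 48 hr. Viability was read as ATP luminescence.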
(In general: qHTS replaces the single test concentration by a dilution series.)
`N#Cc1ccc(C(=O)OCC(=O)NC(=O)NC2CCCCC2)cc1`: the “activity change, negative = growth inhibition” value was -7.73%.
`CCOc1ccc(NC(=O)CN(C)C(=O)COc2cccc(CC)c2)cc1OCC`: the “activity change, negative = growth inhibition” value was -24.3%.
In the case of `COc1ccc(S(=O)(=O)N2CCC(C(=O)N3CCCC3)CC2)cc1C`, the “activity change, negative = growth inhibition” value is -14.2%.
`COCCN(C(=O)COC(=O)Cc1cccc(OC)c1)c1c(N)n(Cc2ccccc2)c(=O)[nH]c1=O`: the “activity change, negative = growth inhibition” value was 0.869%.
As to `Cc1ccc(Cn2c(CNC(=O)Cc3cccc(C)c3)nc3cccnc32)cc1`, the Potency was 13 µM (active).
Take `CCCn1c(NCc2ccccc2F)nc2ccccc21`: the “activity change, negative = growth inhibition” value was 5.1%.
As for `CCCCCCCCn1c2c(c(=N)c3c1CCC3)CCCC2`, the Potency is 0.92 µM (active).
For the compound `COc1cccc(C(=O)Nc2ccc(N3CCCC3)cc2)c1`, the Potency was 9.2 µM (active).
On to `CC(C)CN(Cc1c(O)ccc2c(=O)c(-c3ccccc3)coc12)CC(C)C`, for which the Potency was 5.17 µM (active).
`O=C(C[n+]1cc(-c2ccc(Cl)c(Cl)c2)n2c1CCC2)c1cccs1`: the Potency is 10.3 µM (active).
In the case of `CCOC(=O)c1sc(N)c(C#N)c1COC(=O)C1=COCCO1`, the “activity change, negative = growth inhibition” value is 0.608%.
Consider `COc1ccc(Cn2nnc3c(=O)[nH]c(C4CCN(C(=O)c5ccccc5Cl)CC4)nc32)cc1`, for which the “activity change, negative = growth inhibition” value is -23.2%.
With `C[C@@H]1ON(C)[C@H]2C[C@H]3c4cc(N5CCN(C)CC5)ccc4CCN3C(=O)[C@@H]12`, the “activity change, negative = growth inhibition” value was -7.89%.
Regarding `COc1ccc(CCNC(=O)CN2C(=O)COc3ccc(S(=O)(=O)N4CCCC4)cc32)cc1OC`, the “activity change, negative = growth inhibition” value is -11%.
On the same count and under the same terms, the same measure for `Cc1cccc(C)c1NC(=O)CNC(=O)c1c(C)nn(-c2ccccc2)c1C`: -8.65%; for `COC(=O)c1cc(NC(=O)Cc2ccccc2[N+](=O)[O-])ccc1Cl`: -7.47%.
In the case of `CC(C)CC(NS(=O)(=O)c1ccc2c(c1)oc(=O)n2C)C(=O)NCc1ccccc1Cl` (centres undefined), the “activity change, negative = growth inhibition” value is 8.64%.
Take `O=C(CNS(=O)(=O)c1ccccc1)NCC(=O)OCc1ccccc1F`: the “activity change, negative = growth inhibition” value was -28.2%.
With `CC(CNC(=O)c1ccc(Br)o1)NC(=O)c1ccc(Br)o1` (centres undefined), the Potency was 8.2 µM (active).
As for `CN(NC(=O)C1CC(=O)N(c2ccccc2)C1)C1=NS(=O)(=O)c2ccccc21` (centres undefined), the “activity change, negative = growth inhibition” value was 8.09%.
As for `Cc1ccccc1OCC(=O)Nc1ccc(N2CCN(C(=O)C(C)C)CC2)c(Cl)c1`, the Potency is 13 µM (active).
As to `CSCCC(NC(=O)COc1ccccc1)C(=O)OCc1ccc(Cl)cc1` (centres undefined), the “activity change, negative = growth inhibition” value is -6.97%.
As to `CCCCOc1ccc(C(=O)NCC(=O)OCC(=O)c2c(N)n(C)c(=O)n(C)c2=O)cc1`, the “activity change, negative = growth inhibition” value is 14.1%.
Turning to `C[C@@H](NC(=O)[C@@H]1Cc2ccccc2CN1)C(=O)NC1CCCC1`, the “activity change, negative = growth inhibition” value was 14.7%.
Turning to `Cc1ccc(N2C(=O)CC(NCc3ccc4c(c3)OCO4)C2=O)cc1Cl` (centres undefined), the “activity change, negative = growth inhibition” value is 2.01%.
Take `O=C(Nc1ccccc1)Oc1cccc2cccnc12`: the Potency is 0.651 µM (active).
Take `N#C/C(=C(\O)C(F)(F)F)c1nnc2n1CCCCC2`: the “activity change, negative = growth inhibition” value is -13.9%.
On to `O=C(NCCS(=O)(=O)N1CCN(c2ccccc2)CC1)c1ccco1`, for which the “activity change, negative = growth inhibition” value is 0.253%.
The same measure, in the same setting: the same measure for `Cn1c(=O)c2sccc2n(Cc2ccc(Br)cc2)c1=O`: 4.25%; for `Cc1ccc2c(=O)cc(C(=O)NCCc3ccc(S(N)(=O)=O)cc3)oc2c1C`: 5.84%; for `Cc1ccccc1Nc1nc(N)nc(CSc2ccccc2)n1`: 11.7%.
As for `O=C(CSc1nncn1-c1cccnc1)N1CCOCC1`, the “activity change, negative = growth inhibition” value is 18.2%.
Consider `COc1ccc(CC(NC(C)=O)C(=O)N2CCN(C(=O)Nc3cccc(Cl)c3)CC2)cc1OC` (centres undefined), for which the “activity change, negative = growth inhibition” value is -3%.
For the compound `COc1ccc(CC(NC(C)=O)C(=O)NC2CCN(C(=O)c3ccc(Cl)cc3)CC2)cc1` (centres undefined), the “activity change, negative = growth inhibition” value is 8.85%.
On to `CN(N)c1nc(N2CCCC2)nc(N2CCCC2)n1`, for which the “activity change, negative = growth inhibition” value is -2.65%.
With `Cc1ccccc1NC(=O)C1CCCN(C(=O)NCc2ccccc2)C1` (centres undefined), the “activity change, negative = growth inhibition” value was -21%.
Regarding `Cc1cc(Cl)ccc1NC(=S)NCCCN1CCCC1=O`, the “activity change, negative = growth inhibition” value is 23.4%.
Consider `c1ccc(-c2ccccc2OCCN2CCCCC2)cc1`, for which the “activity change, negative = growth inhibition” value was -24.5%.
On to `O=C1c2ccccc2C(=O)N1CCCCCCN1C(=O)c2ccccc2C1=O`, for which the “activity change, negative = growth inhibition” value is -18%.
The same measure, in the same setting: under `COc1ccc(-c2cn(-c3ccc(C)cc3)c(=O)n2CC(=O)Nc2ccc(OC)c(OC)c2)cc1` stands -7.15%.
Turning to `COc1ccccc1N1CC(C(=O)NCCN2C(=O)S/C(=C\c3cccnc3)C2=O)CC1=O` (centres undefined), the “activity change, negative = growth inhibition” value is 4.39%.
Regarding `COc1cccc(N2CC(C(=O)NCc3n[nH]c(=O)c4ccccc34)CC2=O)c1` (centres undefined), the “activity change, negative = growth inhibition” value was -27.9%.
`COc1ccc(N2CCN(C(=O)C3CCN(S(=O)(=O)c4ccc(C)cc4)CC3)CC2)cc1`: the “activity change, negative = growth inhibition” value is -12.3%.
Turning to `Cc1ccc(C(=O)NCC(=O)OCC(=O)Nc2cccc(S(=O)(=O)N3CCCC3)c2)cc1C`, the “activity change, negative = growth inhibition” value was -26.5%.
As for `CCOC(=O)C(Cc1ccc(N)cc1)N1C(=O)c2ccccc2C1=O` (centres undefined), the “activity change, negative = growth inhibition” value is -20.1%.
`Cc1cccc(NC(=O)Cc2ccc(Br)cc2)n1`: the “activity change, negative = growth inhibition” value is -9.2%.
Same read-out and setting: under `CC(=O)N1c2ccc(S(=O)(=O)N(C)CC(=O)N(C)Cc3ccccc3)cc2CC1C` (centres undefined) stands -18.2%.
With `COc1ccc(Nc2nnc(C)c3ccccc23)cc1`, the “activity change, negative = growth inhibition” value was 2.95%.
For the compound `O=c1c(-c2ccc(Cl)cc2)[n+]([O-])c2ccccc2n1OCc1nc2ccccc2[nH]1`, the “activity change, negative = growth inhibition” value is 17.6%.
Take `COc1ccc(C(C)=O)cc1CSc1nc2nc(C)cc(C)n2n1`: the “activity change, negative = growth inhibition” value was 7.35%.
Consider `COC(=O)c1ccc(CSc2nncn2N)cc1`, for which the “activity change, negative = growth inhibition” value was 2.13%.
With `COc1ccc(-c2noc(CSc3nc4ccc(C)cc4[nH]3)n2)cc1`, the Potency is 20.6 µM (active).
The same measure, in the same setting: the same measure for `CCC(C(=O)Nc1cccc(-c2nc3cccnc3s2)c1C)c1ccccc1` (centres undefined): 20.6 µM (active).
For `Cc1csc(NC(=O)NC2(C(F)(F)F)Oc3ccccc3O2)n1`, the Potency is 20.6 µM (active).
